High-throughput results deposited in PubChem by Broad Institute.
IDE exosite FP = exo-site inhibitors of human IDE, primary screen, biochemical, fluorescence anisotropy, probe displacement; purified IDE, FL-6b probe fluorescence polarization; active compounds read low; z-score at 20 µM; 17,000 tested, 6.3% active;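 active means z-score of -3 or lower, meaning strong loss of probe binding signal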;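 further: His-tagged human IDE residues 42-1019 made in E. coli with 30 nM FL-6b probe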
Target sequence (P14735 42-1019 limits assumed): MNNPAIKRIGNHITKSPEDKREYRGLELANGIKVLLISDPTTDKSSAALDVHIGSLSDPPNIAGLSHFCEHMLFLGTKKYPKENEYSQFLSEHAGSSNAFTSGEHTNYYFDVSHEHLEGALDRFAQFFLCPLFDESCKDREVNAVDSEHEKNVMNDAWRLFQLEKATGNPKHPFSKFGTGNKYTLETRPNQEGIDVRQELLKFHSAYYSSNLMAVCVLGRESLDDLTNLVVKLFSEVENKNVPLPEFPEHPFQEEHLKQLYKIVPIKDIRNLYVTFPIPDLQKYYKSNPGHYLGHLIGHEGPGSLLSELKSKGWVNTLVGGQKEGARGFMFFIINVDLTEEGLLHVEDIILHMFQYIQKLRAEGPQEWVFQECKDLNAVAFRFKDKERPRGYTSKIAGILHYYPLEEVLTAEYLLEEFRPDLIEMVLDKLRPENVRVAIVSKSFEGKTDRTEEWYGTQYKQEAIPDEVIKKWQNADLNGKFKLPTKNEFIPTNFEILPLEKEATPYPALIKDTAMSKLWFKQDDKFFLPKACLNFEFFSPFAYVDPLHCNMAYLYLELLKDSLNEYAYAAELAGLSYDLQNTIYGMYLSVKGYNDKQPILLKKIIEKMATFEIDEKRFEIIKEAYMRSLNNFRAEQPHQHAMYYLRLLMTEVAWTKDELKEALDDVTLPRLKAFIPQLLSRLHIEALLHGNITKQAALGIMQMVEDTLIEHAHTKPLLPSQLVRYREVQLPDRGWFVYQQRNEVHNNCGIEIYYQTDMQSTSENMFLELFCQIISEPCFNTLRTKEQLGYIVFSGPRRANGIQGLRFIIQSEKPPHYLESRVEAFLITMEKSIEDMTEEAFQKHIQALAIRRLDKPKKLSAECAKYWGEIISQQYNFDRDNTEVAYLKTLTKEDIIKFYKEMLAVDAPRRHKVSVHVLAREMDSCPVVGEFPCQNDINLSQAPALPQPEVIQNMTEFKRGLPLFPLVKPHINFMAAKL
Active calls of the source: *; ! = repeats disagree. Shown is part of a subset that was picked to be rich in hits.

SMILES	IDE exosite FP
COc1ccc(-c2ccc([C@H]3[C@H](CO)N4CCCCN(C(=O)c5ccc(F)cc5)C[C@@H]34)cc2)cc1	0.084
CCC(=O)N1CCCCN2[C@@H](CO)[C@H](c3ccc(-c4cccc(C#N)c4)cc3)[C@@H]2C1	0.21
COc1ccccc1NC(=O)N1CCCCN2[C@H](C1)[C@H](c1ccc(C#Cc3ccccc3)cc1)[C@@H]2CO	1.2
CC(C)CC#Cc1ccc([C@H]2[C@@H](CO)N3C(=O)CN(C(=O)c4cnccn4)C[C@H]23)cc1	1.5
CN(C)C(=O)c1ccc(-c2ccc([C@H]3[C@@H](C#N)N(C(=O)C4CCOCC4)[C@H]3CO)cc2)cc1	-0.53
O=C(c1ccccc1)N1CC(=O)N2[C@H](CO)[C@@H](c3ccc(/C=C/c4ccccc4)cc3)[C@@H]2C1	-1.6
Cc1ccccc1-c1ccc(C2[C@@H]3CN(C(=O)c4cnccn4)C[C@H]2N3)cc1 (stereo not given in full)	-20*!
O=C(C1CCCCC1)N1CC(=O)N2[C@H](CO)[C@H](c3ccc(-c4ccccc4F)cc3)[C@@H]2C1	-1.7
O=C(Nc1cccc(F)c1)N1CC(=O)N2[C@H](CO)[C@H](c3ccc(-c4ccc(F)cc4)cc3)[C@H]2C1	2.6
C[C@@H]1CCCCO[C@H](CN(C)CC2CC2)[C@H](C)CN([C@@H](C)CO)C(=O)c2cc(NC(=O)c3ccccc3)ccc2O1	-0.49
OC[C@H]1[C@@H](c2ccc(-c3cccc(F)c3)cc2)[C@H]2CN(Cc3cncnc3)CCCCN21	1.4
O=C(c1cnccn1)N1CC(=O)N2[C@H](CO)[C@H](c3ccc(-c4ccc(F)cc4)cc3)[C@H]2C1	4
Cc1ccccc1-c1ccc([C@@H]2[C@H]3CN(C(=O)c4ccncc4)CC(=O)N3[C@H]2CO)cc1	-14*
COc1cccc(-c2ccc([C@@H]3[C@H]4CN(S(=O)(=O)c5cn(C)cn5)CCCCN4[C@H]3CO)cc2)c1	-5.5*
C[C@@H]1CCCCO[C@H](CN(C)Cc2ccncc2)[C@H](C)CN([C@H](C)CO)C(=O)c2cc(NS(=O)(=O)c3ccc(Cl)cc3)ccc2O1	1.2
C/C=C/c1ccc([C@H]2[C@H](CO)N(C(=O)COC)[C@H]2CNC(=O)CC)cc1	5
CCS(=O)(=O)N1CC(=O)N2[C@H](CO)[C@@H](c3ccc(C#Cc4ccc(F)cc4)cc3)[C@H]2C1	0.79
O=C(Cc1ccncc1)NCC[C@@H]1CC[C@@H](NS(=O)(=O)c2ccccc2Cl)[C@@H](CO)O1	1.8
O=C1CNC[C@@H]2[C@H](c3ccc(C4=CCCCC4)cc3)[C@@H](CO)N12	1.4
COc1ccc(C#Cc2ccc([C@@H]3[C@@H](CO)N4C(=O)CN(C(=O)NC(C)C)C[C@H]34)cc2)cc1	-0.25
CNC[C@H]1OCCCC[C@@H](C)Oc2ccc(N)cc2C(=O)N([C@@H](C)CO)C[C@H]1C	1.8
COc1cccc(C#Cc2ccc([C@@H]3[C@@H](CO)N4C(=O)CN(C(=O)c5ccccc5)C[C@H]34)cc2)c1	0.1
CCS(=O)(=O)N1CC(=O)N2[C@@H](CO)[C@H](c3ccc(C#CC4CCCCC4)cc3)[C@@H]2C1	-1.1
Cc1ccccc1-c1ccc([C@@H]2[C@@H](CO)N3CCCCN(CC4CC4)C[C@H]23)cc1	-6.8*
COc1ccc2c3c([nH]c2c1)[C@H](CO)N(C(=O)Nc1c(C)noc1C)CC31CN(CC2CCOCC2)C1	0.48
SMILES	IDE exosite FP
CCCNC(=O)N1C[C@@H](C)[C@H](OC)CN(C)C(=O)c2ccc(NC(=O)CC)cc2OC[C@H]1C	0.11
C[C@H]1CN([C@@H](C)CO)C(=O)c2ccccc2-c2ccccc2CO[C@H]1CN(C)S(=O)(=O)c1cn(C)cn1	-1.1
COCC(=O)N1[C@@H](C#N)[C@H](c2ccc(-c3cccc(F)c3)cc2)[C@@H]1CO	-1.1
CC(C)C#Cc1ccc([C@@H]2[C@@H](CO)N3C(=O)CN(C(=O)Cc4ccccc4)C[C@H]23)cc1	-0.46
COc1ccccc1-c1ccccc1[C@H]1[C@@H](C#N)N(C(=O)CN(C)C)[C@H]1CO	-0.88
O=S(=O)(Cc1ccccc1)N1CCCCN2[C@H](CO)[C@@H](c3ccc(C#Cc4ccccc4)cc3)[C@@H]2C1	-0.14
CN1CCCCN2[C@@H](CO)[C@H](c3ccc(Br)cc3)[C@@H]2C1	1.7
O=C(C1CC1)N1CC(=O)N2[C@@H](CO)[C@@H](c3ccc(-c4ccccc4F)cc3)[C@@H]2C1	-8.4*
CC(=O)N1CCCCN2[C@H](C1)[C@H](c1ccc(C#Cc3ccccc3F)cc1)[C@@H]2CO	-4.7*
COc1ccccc1C#Cc1ccc([C@H]2[C@@H](CO)N3CCCCN(C(=O)C4CCC4)C[C@H]23)cc1	-10*
Cc1ccccc1-c1ccc([C@@H]2[C@H]3CN(C(=O)Nc4ccc(F)cc4)CCCCN3[C@H]2CO)cc1	-0.34
COc1ccc(-c2ccc([C@@H]3[C@@H](CO)N4C(=O)CN(C(=O)c5ccccc5)C[C@H]34)cc2)cc1	-1.7
O=C(CCN1CCCCC1)N[C@H]1CC[C@@H](CC(=O)N2CCC(Cc3ccccc3)CC2)O[C@H]1CO	-0.25
COc1ccccc1-c1ccc([C@H]2[C@H]3CN(C(=O)c4cccnc4)CCCCN3[C@H]2CO)cc1	0.57
CCN(C[C@H]1N[C@H](CO)[C@@H]1c1ccc(-c2cccc(C#N)c2)cc1)C(C)=O	4.3
O=C(NC1CCCC1)N1CC(=O)N2[C@H](CO)[C@H](c3ccc(-c4ccccc4)cc3)[C@@H]2C1	-5.7*
COc1cccc(C(=O)Nc2ccc3c(c2)C(=O)N(C)[C@H]2CC[C@@H](CC(=O)NCc4ccc(F)cc4)O[C@H]2CO3)c1	-2.9
CN(C)CC#Cc1ccc([C@@H]2[C@@H](CO)N3C(=O)CN(C(=O)CN(C)C)C[C@H]23)cc1	-0.1
COc1cccc(C#Cc2ccc([C@@H]3[C@H](CO)N4C(=O)CN(C(=O)C5CC5)C[C@@H]34)cc2)c1	-6.3*
C/C=C/c1ccc([C@H]2[C@@H](CO)N(C(=O)C3CCC3)C23CN(C(=O)NC(C)C)C3)cc1	0.053
COCC(=O)N1CCCCN2[C@H](CO)[C@@H](c3ccc(C#Cc4ccc(OC)cc4)cc3)[C@@H]2C1	-1.4
CN(C)C(=O)c1cccc(-c2ccc([C@@H]3[C@H]4CN(C(=O)Cc5ccccc5)CC(=O)N4[C@H]3CO)cc2)c1	0.16
CN(C)C(=O)c1ccc(-c2ccc([C@H]3[C@H](CO)N4CCCCN(C(=O)C5CC5)C[C@@H]34)cc2)cc1	-5*
COCC#Cc1ccc([C@H]2[C@@H](CO)N3C(=O)CN(C(=O)c4ccncc4)C[C@H]23)cc1	0.063
C/C=C/c1ccc([C@H]2[C@@H](CO)N(C(=O)C3CC3)[C@H]2CN(C)C(C)=O)cc1	2.4
COc1ccccc1NC(=O)N1CCCCN2[C@H](CO)[C@@H](c3ccc(C#Cc4ccccc4)cc3)[C@@H]2C1	3.8
O=C(Cc1cccnc1)N1CC(=O)N2[C@H](C1)[C@@H](c1ccc(C#CC3CCCCC3)cc1)[C@@H]2CO	0.59
CCC(=O)N1CC(=O)N2[C@H](CO)[C@H](c3ccc(-c4ccccc4C)cc3)[C@@H]2C1	-8*
COCC(=O)N(C[C@H]1N[C@H](CO)[C@@H]1c1ccc(-c2cncnc2)cc1)C(C)C	0.88
